Each structure is given as a SMILES string. Inconclusive results are not listed. Activity calls are given as the source filed them. Calls come from the whole dose curve.

This test is described as follows: qHTS assay to identify small molecule agonists of the NFkB signaling pathway - cell viability counter screen (AID 1159515). Note: nearly all actives have a fitted effect of over 55% in size. The conditions noted are these: NFkB-bla ME-180 viability, CellTiter-Glo luminescence, 5 h; series mostly up to 61 µM. The text has this: National Center for Advancing Translational Sciences [NCATS]
NIH Chemical Genomics Center [NCGC]
U.S. Environmental Protection Agency [EPA]
National Institutes of Environmental Health Sciences [NIEHS]
National Toxicology Program [NTP]
U.S. Food and Drug Administration [FDA]
Transcription factors and their stimulated target gene expression play pivotal roles across many cellular processes including responses to environmental stimuli. Proper regulation of associated pathways is critical to maintain cell health and function. Constitutive activation of transcription factor pathways has been implicated in tumors as it may block cellular functions such as apoptosis and lead to invasion and metastasis. One important transcription factor that stimulates gene expression in response to cytokines, UV radiation, and other stimuli is nuclear factor-kappa B (NFkB). To measure activation of the NFkB pathway, the CellSensor NFkB-bla ME-180 cell line (Life Technologies, Carlsbad, CA) that stably expresses beta-lactamase reporter gene under the regulation of a NF-kB response element was used. This assay allows measurement of the NFkB pathway activity induced by compounds in a ME-180 cell line. This system quantitates NF-kB activity using a FRET-based assay system where beta-lactamase expression disrupts FRET, allowing for fluorescent measurement of activity. This cell line has been used to screen the Tox21 10K compound library and to identify compounds that induce the NFkB pathway activity. The cytotoxicity of the Tox21 compound library against the NFkB-bla ME-180 cell line was tested in parallel by measuring cell viability using the CellTiter-Glo assay in the same wells.
Tox21 Assay Protocol Summary:
NFkB-bla ME-180 cells were dispensed at 2,000 cells/6 uL of assay medium per well into black wall/clear-bottom 1536-well plates using a Multidrop Combi (ThermoFisher Scientific, Waltham, MA) dispenser. After the assay plates were incubated at 37 C and 5% CO2 for an overnight, 23 nL of compounds dissolved in DMSO, positive controls or DMSO only was transferred to the assay plate by a Pintool station (Kalypsys, San Diego, CA). The assay plates were incubated at 37 C and 5% CO2 for 5 hr. One uL of LiveBLAzer B/G FRET substrate (Life Technologies) was added using a Flying Reagent Dispenser (Aurora Discovery, San Diego, CA) and the plates were incubated at room temperature for 1.5 hr. Fluorescence intensity (405 nm excitation, 460 nm and 530 nm emissions) was measured using an Envision plate reader (PerkinElmer, Shelton, CT). For cytotoxicity, 3 ul/well of CellTiter-Glo reagent was added into the assay plates using an FRD. After 30 min incubation at room temperature, the luminescence intensity was measured using a ViewLux plate reader (PerkinElmer).
Turning to `O=c1[nH]c(=O)[nH]c(=O)[nH]1`, the molecule was classed as inactive. Consider `O=c1n(Cl)c(=O)n(Cl)c(=O)n1Cl`, for which the outcome was inactive. In the case of `COC(=O)c1ccccc1C(=O)OC`, the result was inactive. With `ClCCBr`, the result was inactive. The result for `CC(C)OC(=O)Nc1cccc(Cl)c1` reads “inactive”; that for `CCNc1nc(NC(C)C)nc(SC)n1`, “inactive”; that for `CC(C)(Cl)Cl`, “inactive”. Regarding `OCCN(CCO)CCO`, the molecule was called inactive. With `CC1OC(C)OC(C)O1` (stereo not given), the molecule was classed as inactive. `Cc1ccc(N)cc1N`: the molecule was classed as inactive. Take `CCCCCCCCCl`: the result was inactive.

Regarding `O=NN1CCCCCCC1`, the result was inactive. For the molecule `CN=C=S`, the result was inactive.

Turning to `CCCCN(CC)C(=O)SCCC`, the outcome was inactive. Turning to `Cc1ccc([N+](=O)[O-])cc1C`, the outcome was inactive.

For `CCC[N+](=O)[O-]`, the outcome was inactive. For `CC(C)C#N`, the molecule was classed as inactive. `Cc1cccc([N+](=O)[O-])c1`: the result was inactive. As to `Oc1ccccc1Cl`, the molecule was classed as inactive.

As for `CCN(CC)CCO`, the result was inactive. As to `Cc1cc(Cl)ccc1O`, the molecule was called inactive. The result for `CC(C)(C)OOC(C)(C)C` reads “inactive”. Consider `NCCc1ccc(O)cc1`, for which the call was inactive. For the molecule `Nc1ccc(Oc2ccc(N)cc2)cc1`, the outcome was inactive.

Consider `COC(=O)c1ccccc1N`, for which the result was inactive.

Turning to `CC(Oc1ccc(Cl)cc1Cl)C(=O)O` (stereo not given), the molecule was called inactive. Take `COP(N)(=O)SC` (stereo not given): the call was inactive. In the case of `O=[N+]([O-])c1ccccc1`, the result was inactive. As to `O=C(NC(=O)c1c(F)cccc1F)Nc1cc(Cl)c(OC(F)(F)C(F)C(F)(F)F)cc1Cl` (stereo not given), the result was inactive.

Regarding `COC(=O)NS(=O)(=O)c1ccc(N)cc1`, the molecule was called inactive. For the molecule `O=[N+]([O-])c1ccc([As](=O)(O)O)cc1`, the molecule was called inactive. As to `Cc1ccccc1O`, the result was inactive. The result for `O=S(=O)(c1ccc(Cl)cc1)c1cc(Cl)c(Cl)cc1Cl` reads “inactive”.

On to `CCC12COCN1COC2`, for which the call was inactive. The entry for `CC(C)NC(=O)N1CC(=O)N(c2cc(Cl)cc(Cl)c2)C1=O` is “inactive”; for `c1ccc2c(c1)Oc1ccccc1O2` it is “inactive”; for `O=[N+]([O-])c1ccc(Oc2ccc(Cl)cc2Cl)cc1` it is “inactive”.

With `CCCCN(CCCC)SN(C)C(=O)Oc1cccc2c1OC(C)(C)C2`, the call was inactive. Regarding `C=CCO`, the molecule was classed as inactive.

For the molecule `CC(C)=C[C@@H]1[C@@H](C(=O)OCc2coc(Cc3ccccc3)c2)C1(C)C`, the outcome was inactive.

The values are drawn from PubChem BioAssay (Tox21).
